Results from a collection of fitness landscapes (doi:10.1016/j.celrep.2020.107928).
Whole data set: some 81,000 sequences, median “one-hybrid fitness for binding NBS DNA” near -0.1, cut for the highest 2% near 0.36. Only a selection was taken, and the highest values are over-represented in it overall.

B1: Caulobacter ParB omega fusion; a variant is named by its letters at X, in order, B8GW30 (parent)
chain: MESVVVGEPGMSEGRRGLGRGLSALLGEVDAAPAQAPGEQLGGSREAPIEILQRNPDQPRRTFREEDLEDLSNSIREKGVLQPILVRPSPDTAGEYQIVAGERAWRAAQRAGLKTVPIMVRELDDLAVLEIGIIENVQRADLNVLEEALSYKVLMEKFERTQENIAQTIGKSXSHVANXMRLLXLPDEVQSYLVSGELTAXHARAIAAAADPVALAKQIIEGGLSVRETEALARKAPNLSAGKSKGGRPPRVKDTDTQALESDLSSVLGLDVSIDHRGSTGTLTITYATLEQLDDLCNRLTRGI

Variants of: B1
Assay: one-hybrid fitness for binding NBS DNA (the Noc-binding site; scaled: cognate 1, non-cognate 0); higher = stronger binding
Conditions: with NBS DNA site
In short: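 Values were rescaled so that cognate is 1 and non-cognate is 0. Each is a fitness, the log change in a variant's read ratio to wild type from Illumina reads of plasmids before and after selection, with three replicate libraries pooled and variants under 10 reads dropped. Selection of the Caulobacter ParB libraries, four specificity codons randomised, used E. coli USO with a HIS3 reporter, site 19 bp from the promoter, on M9-minus-histidine with 0.1 mM IPTG and 5 mM 3-AT for 48 hours at 37°C.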

one-hybrid fitness for binding NBS DNA, 0.214:
RKMH

one-hybrid fitness for binding NBS DNA, 0.617:
KRNT

one-hybrid fitness for binding NBS DNA, 0.458:
QCTS

one-hybrid fitness for binding NBS DNA, 0.519:
QRTY

one-hybrid fitness for binding NBS DNA, 0.366:
QKFT

one-hybrid fitness for binding NBS DNA, 0.225:
QCTY

one-hybrid fitness for binding NBS DNA, 0.396:
RYKH
QAFY

one-hybrid fitness for binding NBS DNA, 0.367:
RYKC

one-hybrid fitness for binding NBS DNA, 0.275:
QCYY

one-hybrid fitness for binding NBS DNA, 0.566:
QMRY

one-hybrid fitness for binding NBS DNA, 0.57:
RYKS

one-hybrid fitness for binding NBS DNA, 0.253:
RRMQ

one-hybrid fitness for binding NBS DNA, 0.378:
QIRY

one-hybrid fitness for binding NBS DNA, 0.637:
QCRY

one-hybrid fitness for binding NBS DNA, 0.488:
QHRY

one-hybrid fitness for binding NBS DNA, 0.685:
QTRY

one-hybrid fitness for binding NBS DNA, 0.385:
RQMR

one-hybrid fitness for binding NBS DNA, 0.475:
QKTS

one-hybrid fitness for binding NBS DNA, 0.461:
RCMR

one-hybrid fitness for binding NBS DNA, 0.421:
KRDT

one-hybrid fitness for binding NBS DNA, 0.392:
EFTN

one-hybrid fitness for binding NBS DNA, 0.499:
QARY

one-hybrid fitness for binding NBS DNA, 0.277:
QKFS

one-hybrid fitness for binding NBS DNA, ≤ 0.2:
WTTR
SNER
FAVS
FHLT
EFTS
QPTY
EFTH
PRAG
GACS
RTMP
RHMN
RPMR
RHMP
RTMN
RKMP
SFRE
NGWG
SIAC
KQGK
IDPS
ICRN
NDES
PLNE
RGAY
IIPP
THSS
NHMG
RQMD
RRMF
RQMP
VAIA
LTDL
HGGT
AFTK
SQEG
CATP
LHPG
CDGK
SSSM
GDDT
QKAG
QKFF
QKAC
SHPD
QKML
HTHP
RGSE
SGGC
TILG
LRDT
RTGI
RYYC
RYKP
RYVH
RYKD
RYVC
KHNS
NLKT
YEHY
ADVD
SIIV
DVHC
VIQR
YNMS
QTWY
QLDY
QKDY
QKYY
QPRY
QLYY
GQTS
PQAC
GTQM
HAAV
KEKL
GHAV
VLHR
PYWE
HKSN
MTAW
VLNA
TGSV
QIYY
QAYY
QAFN
QMYY
QAAY
QMDY
QADY
QIHY
WTQT
RKML
FQSI
MFAL
SWRR
QSDY
QHYY
QSYY
QHDY
YIRY
NRNT
NRDT
DRDT
MDAV
TRPC
QPTS
QKTN
QHTP
QKTD
QMTH
QMTD
QHTN

one-hybrid fitness for binding NBS DNA, 0.364:
QSTS

one-hybrid fitness for binding NBS DNA, 0.341:
RLMR
RAMR

one-hybrid fitness for binding NBS DNA, 0.577:
RKMR

one-hybrid fitness for binding NBS DNA, 0.505:
QSRY

one-hybrid fitness for binding NBS DNA, 0.403:
QMTS

one-hybrid fitness for binding NBS DNA, 0.369:
RSMR

one-hybrid fitness for binding NBS DNA, 0.262:
QTYY

one-hybrid fitness for binding NBS DNA, 0.207:
KCNT

one-hybrid fitness for binding NBS DNA, 0.319:
RIMR

one-hybrid fitness for binding NBS DNA, 0.723:
RRMR

one-hybrid fitness for binding NBS DNA, 0.368:
RHMR

one-hybrid fitness for binding NBS DNA, 0.543:
QKAT

one-hybrid fitness for binding NBS DNA, 0.451:
QLRY

one-hybrid fitness for binding NBS DNA, 0.26:
MSHC

one-hybrid fitness for binding NBS DNA, 0.503:
RTMR

one-hybrid fitness for binding NBS DNA, 0.218:
RYKN

one-hybrid fitness for binding NBS DNA, 0.372:
QHTS

one-hybrid fitness for binding NBS DNA, 0.518:
QKRY
